Sampled rows, rich in hits. Any-hit rate of the full collection: about 3.3%.
SMARCA2 activ – SMARCA2 function activation, primary screen; MG213 cells, MMTV-luciferase reporter, dexamethasone, overnight; activation, % at 9.1 µM; hit rate 1% among 370,000; AID 652017; in the data active = activation above about 7.8%;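 also: 0% = vehicle wells and 100% = reference activator wells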
esBAF inh – SWI/SNF esBAF complex inhibition; mouse ES cells, Bmi1-luciferase knock-in reporter, 24 h; 100% = twice the neutral-well signal; reporter increase, % at 12.5 µM; hit rate 2% among 350,000; AID 602393; in the data active = activation above about 40%; inconclusive = no clear call, values can overlap the other calls;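 also: 0% = median of the plate's neutral control wells and 100% = double that signal; a rise in the Bmi1 reporter signal indicates esBAF inhibition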
Gli-Sufu block – Gli-Sufu pathway antagonism. Sufu-KO-LIGHT fibroblasts, Gli luciferase reporter luminescence. inhibition, % at 5 µM. AID 588413. hit rate 0.74% among 340,000;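 active = inhibition above about 55%, limit read from the data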;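 also: 0% = DMSO-treated cells and 100% = wells with medium but no cells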
697 NFkB inh – lowers PMA/ionomycin-induced NF-kB signal in 697 B cells; 697 B-cell NF-kB luciferase reporter, 16 h; inhibition, % at 4 µM; hit rate 0.33% among 330,000; AID 435022; in the data active = inhibition above about 35%
Jurkat NFkB inh – lowers PMA/ionomycin-induced NF-kB signal in Jurkat cells; PMA/ionomycin-induced NF-kB luciferase reporter, luminescence; inhibition, % at 4 µM; hit rate 0.53% among 330,000; in the data active = inhibition above about 50%
Jurkat NFkB conf – lowers PMA/ionomycin-induced NF-kB signal in Jurkat cells; Jurkat NF-kB luciferase, 16 h; hit rate 27% among 2,700; shares compounds with Jurkat NFkB inh; inhibition, % at 4 µM; AID 435020;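 active = inhibition reaching about 45% at 4 µM in either replicate, limit read from the data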;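 also: plate controls were PMA/ionomycin stimulated DMSO wells for no effect and unstimulated DMSO wells for full effect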
The depositor's hits bear a star; ? = inconclusive; nt = not tested or not shown.

SMILES	SMARCA2 activ	esBAF inh	Gli-Sufu block	697 NFkB inh	Jurkat NFkB inh	Jurkat NFkB conf
C[C@@H]1CN([C@@H](C)CO)C(=O)c2cccc(NS(=O)(=O)c3cccs3)c2O[C@@H]1CN(C)S(C)(=O)=O	nt	2	nt	nt	nt	nt
CCOC(=O)c1[nH]c(C)c(C(=O)Nc2ccccc2C)c1C	-1	12	-13	-60	53*	39
N/C(=N\OC(=O)COc1cc(Cl)c(Cl)cc1Cl)c1ccncc1	2	nt	-82	-60	-59	nt
Cc1nc(-c2ccc(NC(=O)c3ccco3)cc2)cs1	-4	-77	2	-162	52*	37
CCN(CC)c1ccc(/C=N/NC(=O)c2cccc(S(=O)(=O)N3CCOCC3)c2)c(O)c1	-3	-50	nt	-10	64*	28
COc1ccc(N=Nc2cc(C)ccc2O)cc1	3	nt	-75	-170	-159	-134
C/C(=N/NC(=O)c1ccc(C(C)(C)C)cc1)c1ccccn1	-3	nt	65*	-143	100*	0
CCOC(=O)N/N=C/c1c(C)nn(-c2cccc(C(F)(F)F)c2)c1Cl	-2	nt	19	-44	51*	46
Cc1ccc(NC(=O)C2=C(c3ccccc3)S(=O)(=O)CCS2(=O)=O)cc1	-8	nt	23	-79	63*	34
O=C([C@H]1[C@H](CO)[C@H]2Cn3c(ccc(-c4ccncc4)c3=O)[C@@H]1N2Cc1cccnc1)N1CCOCC1	nt	-1	nt	nt	nt	nt
Cc1cccc(NC(=O)c2cc3ccccc3o2)c1	0	63*	-88	-50	-173	-96
CSc1ccc(/C=C/C(=O)Nc2ccccc2)cc1	-1	-18	-160	-110	-240	-149
C/C(=N/NC(=O)c1ccc(O)cc1)c1cccc([N+](=O)[O-])c1	7	nt	-23	-18	-30	nt
Cc1cc(C(=O)Nc2cccc(C(=O)O)c2)oc1C	4	-60	-83	-6	56*	5
c1ccc(-n2ncc3c(NCCN4CCCCC4)ncnc32)cc1	2	12	4	-33	-32	nt
Cc1ccc(NS(=O)(=O)c2ccc(C(=O)NC3CCN(Cc4ccccc4)CC3)cc2)cc1	-6	-7	15	15	57*	59*
O=C(O)C(=O)/C(=C\c1ccccc1)c1ccc2ccccc2n1	8	37	-14	-113	-111	nt
Cc1ccc(C(=O)Nc2ncc(Cc3ccc(SC(F)F)cc3)s2)cc1	-1	nt	37	-78	64*	48*
COc1ccccc1S(=O)(=O)N[C@@H]1CC[C@H](CC(=O)N2CCCCC2)O[C@@H]1CO	nt	-4	nt	nt	nt	nt
C[C@H]1CCCCO[C@H](CN(C)C(=O)Nc2ccc3c(c2)OCO3)[C@@H](C)CN([C@@H](C)CO)C(=O)c2cc(NC(=O)CCC(F)(F)F)ccc2O1	nt	8	nt	nt	nt	nt
CCc1ccc(/C=N/NC(=O)c2cc(C3CC3)nc3ccccc23)s1	-4	-17	3	-23	58*	33
C/C(=N\N1CCN(Cc2ccccc2Cl)CC1)c1ccc([N+](=O)[O-])cc1	-6	nt	5	-3	51*	-7
CC(C)c1cc(C(=O)Nc2cccc(Cl)c2)no1	3	31	-49	-141	-232	-91
C[C@@H]1CN([C@@H](C)CO)S(=O)(=O)c2ccc(C#Cc3ccccn3)cc2O[C@@H]1CN(C)Cc1ccccc1	nt	1	nt	nt	nt	nt
CO[C@@H]1CN(C)C(=O)c2ccc(NC(=O)c3nc4ccccc4s3)cc2OC[C@H](C)NC[C@@H]1C	nt	-4	nt	nt	nt	nt
SMILES	SMARCA2 activ	esBAF inh	Gli-Sufu block	697 NFkB inh	Jurkat NFkB inh	Jurkat NFkB conf
O=C1/C(=C/c2ccc(N3CCOCC3)o2)SC(=Nc2ccccc2)N1CCc1c[nH]c2ccccc12	nt	-34	53	-38	91*	38
COc1cc(-c2noc(C)c2C#Cc2ccccn2)cc(OC)c1OC	-1	-11	24	-26	60*	37
O=C(C[C@@H]1CC[C@@H]2[C@H](COC[C@H](O)CN2C(=O)c2ccc3c(c2)OCO3)O1)NCCN1CCCCC1	nt	-3	nt	nt	nt	nt
COc1ccc(N=C(C)C2=C(O)c3ccccc3C2=O)cc1	3	nt	-96	-181	-135	nt
COc1ccc2nc(N3CCCC(C(=O)NCCCN4CCN(C)CC4)C3)sc2c1 (stereo not given)	0	2	-10	-9	-35	nt
CC1=Nc2cc(C(=O)NCC3CCCO3)ccc2Sc2ccc(Br)cc21 (stereo not given)	-4	-5	-3	-28	52*	13
CN(C)/C=N/C(=S)Nc1cc(Cl)cc(Cl)c1	-1	3	3	10	19	nt
CCOC(=O)c1[nH]c(C)c(C(=O)Nc2cc(Cl)ccc2C)c1C	-3	nt	27	23	69*	56*
CO[C@H]1CN(C)C(=O)c2cc(NS(C)(=O)=O)ccc2OC[C@H](C)N(Cc2cccnc2)C[C@@H]1C	nt	0	nt	nt	nt	nt
C[C@@H]1CN([C@H](C)CO)C(=O)c2cc(NC(=O)Nc3ccc(C(F)(F)F)cc3)ccc2O[C@@H]1CN(C)S(C)(=O)=O	nt	-3	nt	nt	nt	nt
COc1ccc(/C=N/NC(=O)c2[nH]c3ccc(Br)cc3c2-c2ccccc2)cc1	4	nt	39	-154	84*	61*
O=C(Nc1ccc2c(c1)[C@@H]1C[C@@H](CC(=O)N3CCc4ccccc4C3)O[C@@H](CO)[C@@H]1O2)C1CCC1	nt	-3	nt	nt	nt	nt
CCOC(=O)C1=C(C)NC2=C(C(=O)CC(c3cccs3)C2)C1c1cccs1 (stereo not given)	-4	7	0	-28	60*	5
C=CCn1c(SCc2cc(C(C)=O)ccc2OCC)nc2ccccc2c1=O	-1	nt	14	7	58*	36
O=C(Nc1ccccc1)N1CCC(c2nc(-c3ccc(S(=O)(=O)N4CCOCC4)cc3)no2)CC1	-2	-5	5	-82	53*	19
Cc1ccc(Nc2nc(N/N=C/c3c[nH]c4ccccc34)nc(N3CCOCC3)n2)cc1	3	nt	31	27	89*	-37
CC(=O)c1c(C)[nH]c(C(=O)NC2CCSc3ccccc32)c1C (stereo not given)	1	8	-14	-9	8	nt
O=C(NCC[C@@H]1CC[C@@H](NS(=O)(=O)Cc2ccccc2)[C@H](CO)O1)C1CC1	nt	5	nt	nt	nt	nt
O=C(COC(=O)Cn1cnc2ccccc21)Nc1cc(S(=O)(=O)N2CCOCC2)ccc1Cl	-2	-4	-2	10	3	nt
CCCCc1ccc(N/C(N)=N/c2nc(C)cc(C)n2)cc1	-3	nt	50	-40	75*	30
COc1ccc(CN(C)C[C@H]2Oc3ccc(NC(=O)NC(C)C)cc3CC(=O)N([C@H](C)CO)C[C@H]2C)cc1	nt	0	nt	nt	nt	nt
C[C@@H]1CN([C@H](C)CO)C(=O)c2cc(NS(=O)(=O)c3ccc(Cl)cc3)ccc2O[C@H]1CN(C)S(=O)(=O)c1ccccc1	nt	5	nt	nt	nt	nt
Cc1ccc(S(=O)(=O)Nc2cccc3c2O[C@@H](CN(C)C(=O)NC(C)C)[C@@H](C)CN([C@H](C)CO)C3=O)cc1	nt	3	nt	nt	nt	nt

Screens as filed in PubChem.
